Our source for the growth values is PubChem BioAssay (NCI).

Holding throughout (test): NCI-60 one-dose screen, 48 h (100 = growth as untreated, 0 = no growth, -100 = all killed)
In one experiment the test system is NCI-H322M lung. The following applies: 10 µM unless noted.
Another experiment deals with NCI-H522 lung. The note with it: 10 µM unless noted.
Another experiment relates to COLO 205 colon. The following applies: 10 µM.
The test system of a further experiment is U251 CNS. The following applies: 10 µM unless noted.
The subject of another experiment is CAKI-1 renal. The following applies: 10 µM unless noted.
Another experiment concerns CCRF-CEM leukemia. The following applies: 10 µM unless noted.
In a further experiment the test system is SK-OV-3 ovarian. The note with it: 10 µM unless noted.
A further experiment deals with IGROV1 ovarian. The following applies: 10 µM.
In a further experiment the test system is HS 578T breast. The note with it: 10 µM unless noted.
In another experiment the test system is BT-549 breast. The following applies: 10 µM.
The test system of another experiment is SW-620 colon. The following applies: 10 µM unless noted.
A further experiment has as its system HCT-116 colon. The following applies: 10 µM unless noted.
Another experiment relates to K-562 leukemia. The note with it: 10 µM unless noted.
In a further experiment the test system is LOX IMVI melanoma. The following applies: 10 µM unless noted.
For another experiment, the system named is TK-10 renal. The note with it: 10 µM unless noted.
The next experiment relates to MOLT-4 leukemia. The following applies: 10 µM.
The subject of another experiment is SR leukemia. The note with it: 10 µM.
A further experiment relates to EKVX NSCLC. The note with it: 10 µM unless noted.

Compounds without any hit were thinned out: in the full panel of roughly 83,000, 20% have a hit.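 Percent growth is the endpoint: 0 to 100 indicates growth inhibition (40 means 60% inhibition), 0 means no net growth, and negative values indicate cell death.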 Values without a mark were called inactive. The source made the active and inactive calls. Rule for the calls: active = growth percent below 10; inactive = the rest.

In the case of `C=CCc1ccc(OC(=O)Cc2ccccc2)c(OC)c1`, the growth in the experiment on NCI-H322M lung is 98.3%; in the experiment on NCI-H522 lung, 90.4%; with COLO 205 colon it was 103%; in the experiment with U251 CNS, 99.3%; in the experiment with CAKI-1 renal, 95.2%; in the experiment with CCRF-CEM leukemia, 101%. For the same compound, the growth in the experiment with SK-OV-3 ovarian was 94.2%; in the experiment with IGROV1 ovarian, 99.8%; with HS 578T breast, 114%; in the experiment on BT-549 breast it was 106%; with SW-620 colon it was 106%; in the experiment on HCT-116 colon, 105%.
With `CC1(C)N=C(N)N=C(N)N1c1ccc(CCCCc2ccc(S(=O)(=O)F)cc2)cc1`, the growth in the experiment with NCI-H322M lung was 31.2%; in the experiment with COLO 205 colon, 41.9%; in the experiment on K-562 leukemia it was 19.7%; with U251 CNS, 16.7%; in the experiment on LOX IMVI melanoma, 15.2%; with TK-10 renal, 14.1%. Also, the growth in the experiment with CAKI-1 renal is 40.8%; in the experiment with CCRF-CEM leukemia, 23.4%; in the experiment with MOLT-4 leukemia it was 25.3%; with SR leukemia, 38%; with SK-OV-3 ovarian, 69.1%; with IGROV1 ovarian it was 30.2%. For the same compound, the growth in the experiment with BT-549 breast is 48.7%; with HCT-116 colon, 12.6%.
On to `CCOC(=O)c1cnc(SCc2ccc(Cl)c(Cl)c2)nc1N1CC1`, for which the growth in the experiment with NCI-H322M lung was 69.7%; in the experiment with NCI-H522 lung it was 36.7%; in the experiment on K-562 leukemia it was 21.4%; with LOX IMVI melanoma it was 23.7%; in the experiment with EKVX NSCLC, 69.7%; in the experiment on TK-10 renal it was 71.9%. Also, the growth in the experiment with CAKI-1 renal was 31.1%; in the experiment on CCRF-CEM leukemia it was 38%; in the experiment on MOLT-4 leukemia it was 24.5%; in the experiment on SR leukemia it was 24.1%; in the experiment on SK-OV-3 ovarian, 74.6%; with IGROV1 ovarian, 33.7%. Further, the growth was 59.3% in the experiment with HS 578T breast, 52.6% in the experiment with BT-549 breast and 23.5% in the experiment on HCT-116 colon.
With `CC(=O)C1CCC2C3CC=C4CC(OC(=O)Cc5ccc(N(CCCl)CCCl)cc5)CCC4(C)C3CCC12C` (stereo not drawn), the growth in the experiment on NCI-H322M lung was 119%; in the experiment on NCI-H522 lung, 80%; in the experiment with U251 CNS it was 106%; in the experiment with TK-10 renal it was 113%; in the experiment on CAKI-1 renal it was 87.7%; with CCRF-CEM leukemia it was 64.5%. The growth was 73% in the experiment on MOLT-4 leukemia; 52.7% in the experiment on SR leukemia; 112% in the experiment with SK-OV-3 ovarian; 97.3% in the experiment on IGROV1 ovarian; 126% in the experiment with HS 578T breast; 92% in the experiment with BT-549 breast. For the same compound, the growth with SW-620 colon was 101%; in the experiment with HCT-116 colon, 93.7%.
On to `CC(C)[C@]12O[C@H]1[C@@H]1O[C@]13[C@]1(O[C@H]1C[C@H]1C4=C(CC[C@@]13C)C(=O)OC4)[C@@H]2OC(=O)OC(C)(C)C`, for which the growth with NCI-H322M lung is 3.68% (active); in the experiment on NCI-H522 lung it was -34.3% (active); in the experiment with U251 CNS it was 15.5%; with EKVX NSCLC, -22.4% (active); in the experiment on TK-10 renal it was 5.21% (active); in the experiment with CAKI-1 renal, -49.8% (active). Further, the growth in the experiment on CCRF-CEM leukemia is 13.4%; with MOLT-4 leukemia it was -3.98% (active); in the experiment with SR leukemia it was 3.66% (active); with SK-OV-3 ovarian, 43.6%; with IGROV1 ovarian, -5.58% (active); in the experiment with HS 578T breast it was -6.44% (active). Besides, the values for the growth in the experiment with BT-549 breast, with SW-620 colon and in the experiment on HCT-116 colon were -12.2% (active), 1.09% (active) and 4.76% (active), respectively.
As to `Nc1nc(N)c(-c2ccc(Cl)c(Cl)c2)c(/C=C/c2ccc(S(=O)(=O)F)cc2)n1`, the growth with NCI-H322M lung was 89.8%; with COLO 205 colon it was 98.1%; in the experiment with K-562 leukemia it was 53.4%; in the experiment on CCRF-CEM leukemia, 58.7%; in the experiment on MOLT-4 leukemia, 76.8%; in the experiment with SR leukemia, 76.3%. In addition, the growth in the experiment on SK-OV-3 ovarian was 97.2%; in the experiment on IGROV1 ovarian it was 89.3%; in the experiment with SW-620 colon it was 78.5%; with HCT-116 colon, 77.7%.
For the compound `CCC(CO)NC1CCCCC1` (stereo not drawn), the growth with NCI-H322M lung was 97.2%; with NCI-H522 lung, 68.1%; in the experiment with K-562 leukemia, 16.6%; with U251 CNS, 55.1%; in the experiment with LOX IMVI melanoma, 27.9%; in the experiment with EKVX NSCLC it was 90%. Further, the growth was 70.8% in the experiment with TK-10 renal; 88% with MOLT-4 leukemia; 1.74% (active) in the experiment on SR leukemia; 102% with SK-OV-3 ovarian; 53.9% in the experiment with IGROV1 ovarian; 91.2% in the experiment on HS 578T breast. The results for the growth in the experiment with SW-620 colon and in the experiment on HCT-116 colon were 34.6% and 26.8%, respectively.
Take `CC(C)(O)/C=C/C(=O)[C@](C)(O)[C@H]1[C@H](O)C[C@@]2(C)[C@@H]3CC=C4[C@@H](C=C(O)C(=O)C4(C)C)[C@]3(C)C(=O)C[C@]12C`: the growth is -20.1% (active) in the experiment with NCI-H322M lung; -74.7% (active) in the experiment with NCI-H522 lung; -32.4% (active) with K-562 leukemia; -77.5% (active) with U251 CNS; -59.6% (active) in the experiment on LOX IMVI melanoma; -10.9% (active) with EKVX NSCLC. In addition, the growth in the experiment on TK-10 renal is -54.9% (active); with CAKI-1 renal, -57.2% (active); with CCRF-CEM leukemia, -29.1% (active); in the experiment on SR leukemia, -7.28% (active); with SK-OV-3 ovarian, 5.63% (active); with IGROV1 ovarian, -70.3% (active). In addition, the growth is -17.4% (active) with HS 578T breast, -60.1% (active) in the experiment on BT-549 breast, -20% (active) in the experiment with SW-620 colon and -53.5% (active) with HCT-116 colon.
Regarding `C[As](=O)(O)c1ccc(C(=O)O)cc1`, the growth in the experiment on NCI-H322M lung was 115%; in the experiment on COLO 205 colon it was 115%; in the experiment with K-562 leukemia, 122%; in the experiment with U251 CNS, 89.5%; in the experiment on LOX IMVI melanoma it was 115%; in the experiment on TK-10 renal it was 107%. Moreover, the growth in the experiment with CAKI-1 renal is 120%; in the experiment on MOLT-4 leukemia, 110%; with SR leukemia, 118%; in the experiment on SK-OV-3 ovarian, 106%; with IGROV1 ovarian, 120%; in the experiment on HS 578T breast it was 113%. Moreover, the growth was 117% in the experiment with BT-549 breast, 105% with SW-620 colon and 110% in the experiment on HCT-116 colon.
Turning to `Cc1cc(N(CCCl)CCCl)ccc1C=Nc1ccc2ccccc2c1`, the growth was 103% with NCI-H322M lung; 87.4% in the experiment with COLO 205 colon; 80.7% with K-562 leukemia; 82.8% in the experiment on LOX IMVI melanoma; 73% with TK-10 renal; 1.75% (active) with CAKI-1 renal. Besides, the growth was 55.3% with CCRF-CEM leukemia; 43.7% in the experiment on MOLT-4 leukemia; 46.2% in the experiment with SR leukemia; 63% with IGROV1 ovarian; 86.1% in the experiment on BT-549 breast; 84.9% with SW-620 colon. Moreover, in the experiment on HCT-116 colon, the growth was 79.9%.
Consider `O=C1NC(=O)C(O)(C2(O)C(=O)NC(=O)NC2=O)C(=O)N1`, for which the growth in the experiment with NCI-H322M lung was 132%; in the experiment on NCI-H522 lung, 94.3%; in the experiment on K-562 leukemia it was 87.9%; in the experiment with U251 CNS, 99.9%; with LOX IMVI melanoma, 91.9%; with EKVX NSCLC it was 110%. For the same compound, the growth in the experiment with TK-10 renal is 118%; with CAKI-1 renal, 104%; with CCRF-CEM leukemia, 70.1%; in the experiment with MOLT-4 leukemia it was 85.2%; with SR leukemia it was 95.1%; in the experiment on SK-OV-3 ovarian, 111%. In addition, the growth in the experiment on HS 578T breast is 99%; with SW-620 colon it was 96.4%; with HCT-116 colon it was 97%.
